The text below walks through data of the supplement of paper PMC10681739.

The test has as its target T1, ETS1 (UniProt P14921).
T1 sequence: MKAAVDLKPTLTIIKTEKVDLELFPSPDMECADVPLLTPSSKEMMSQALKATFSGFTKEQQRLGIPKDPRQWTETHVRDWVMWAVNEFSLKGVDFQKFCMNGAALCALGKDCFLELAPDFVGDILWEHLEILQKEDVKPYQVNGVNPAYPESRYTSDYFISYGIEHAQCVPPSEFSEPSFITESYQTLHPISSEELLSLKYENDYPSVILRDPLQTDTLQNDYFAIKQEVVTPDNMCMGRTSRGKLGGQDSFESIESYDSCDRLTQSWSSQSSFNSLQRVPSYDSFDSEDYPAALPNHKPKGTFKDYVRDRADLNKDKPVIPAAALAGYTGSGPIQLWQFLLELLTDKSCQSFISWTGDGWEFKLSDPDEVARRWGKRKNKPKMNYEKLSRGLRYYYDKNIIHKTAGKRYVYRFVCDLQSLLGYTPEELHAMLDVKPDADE
Put plainly: ETS1 binding intensity (PBM fluorescence), ETS1 alone (arbitrary fluorescence units); higher = stronger binding. As to conditions: ETS1 concentration 1 nM; RUNX1 concentration 0 nM.
In turn, ACAATAACAGGAAGTGGTGGGGACTGCGGTGACCTG displayed an ETS1 binding intensity of 4750.
Next, GAGAAACAGGAAGAGGGGTGGTGGTTACGGAACACG: 2290; CAAGGGAACATCCTTAAACAGCTTGTGGTATTGCTG: 735.
Next, CGGGACACAGGAAGCCGTTGTGGGGCCCCGGGGCCA: 1960; GGCTGGCCTAGGAACTTCCGCCACAAGTCCCGCCCC: 1860; GACTTTTACGGAAATAGCAGTCCAAAACCGCGTCTA: 691.
Then CAACTGACCGGACAGAACACAGCCACAAAACACGAG, with 512.
For the sequence AGCGGCCGAAGGAAGTGACGTTTGCGGCAGTAAGGC, the ETS1 binding intensity amounted to 997.
Turning to CCTGCAGCAACAGGATGTGGTTTGAAAGGATGAAAG, the ETS1 binding intensity stood at 7250.
In turn, GAGCGCCCACTTCCTGTTTACCACCCAGCCTCTTCG returned an ETS1 binding intensity of 3670.
Then CCATTTCCGCGCACGTCTGCAGATGCGGTAGTCGAT, with 413.
Then AGCGTTTCCTGCCTGTCTGGGGCTGACAAACCACAA, with 623; and AACTTCCGAGGGAACTAACTGGTTTTAACCACATTG, with 367.
Then GACACAAGCCTCACAGGATGTGGTCAAAGAAGGTTG, with 3830.
With AGGACCGGAAGTGCCCGAGGGCGGCCGCAGAACGGT, the ETS1 binding intensity is 8870.
Then CCGGGCTGCGGAAGGCGGGAACTCTGCGGTTCGCGG, with 484; and AGCTTTCCTTTTCCGGTTGCGGCGCCGCGCGTTGAT, with 1800.
Then CCCGGCCACTTCCGCCTATTGCGGGCGTCGGCTAGG, with 1440.
Then TCCTAAAGCAGGAAATAGTGAGGCTACCGCAGTGTC, with 4180; and CTACTTTCCGGTCAACGCGGCCTGCGGTACCACCTC, with 438.
For CCGCCCTAGAGCAGGAAATAGCGGTCAGCGCCAGCT, the ETS1 binding intensity is 2740.
Next, TAAGTGCAGGAAACGGCTGTGTGGGTGTCAGTGATT: 1350.
Then GGCCTGTCACACACAGGAAGCGGTCACAGAAAAGCT, with 4530; and ACCTCAAGCCCAGGATGTGGTTTGGCCACTATTGAG, with 1310; and CGTCTAATTGCAGGAAGTGGTTTGAAATGTTAATCT, with 4180.
Then CGGGAGGGGCAGGAAGCGGACTGCGGTGGGGAAGGG, with 2770; and GGACCGGTGTCTGGCGGATGCGGTCGTGAAGATAGG, with 1200.
Turning to TTGCCATTCCAGGAAATGAGCTTACCACATTGACTG, the ETS1 binding intensity is 1980.
Next, CCTTGCTACAGGATGTTTTGACCACGAGCCCAGGAG: 1440; TAGCCACTAACCGGAAACGTTAAACCACAGCTCCGT: 10100; GACACAAGAACAGCAGGATGTGGTCAGAGGCGTCGT: 2610.
Next, GGAGGTGGGGAGGAAGTTCTGAAACCACACACATTT: 749; GCCGGAAGCCACGCAGGGCCACGTCTGCGGTTCTGA: 976.
Then TCGCACCGGAACCCCTTGGCGGATTATGTGGGTTCC, with 659; and CCAGCCCAGGAAACAAGGAACCCCAAAGCCACAGGA, with 392; and TGCATGTGCAGCAGAGGAAACCACAAGTTATTCCCT, with 557.
Regarding GAGTCGCTTCCGCTCCCGCCCCGCTCTGTGGCGTAG, the ETS1 binding intensity is 1180.
Take GGAAAAGGAAGTGGCTTTGACTTGCGGGCAGGGAGA: the ETS1 binding intensity came out at 1020.
Then GTTAGCGTGATCGGAGGATGTGGTTTTCCTCCCTCT, with 1440; and TGACATCCTCTGAGGCAGCAAGCTGCGGTGAAGTCT, with 400.
